The full list was thinned out, with hits kept by preference.
Pf Dd2 inh: qHTS Primary assay for Inhibitors of Plasmodium falciparum Dd2 growth in vitro | Potency, µM (series often up to 28.9 µM), actives largely listed as inhibitors | 120,000 compounds, 4.3% hits | P. falciparum Dd2 growth, SYBR Green, 72 h; active means well fitted inhibition curve with a large enough effect; further: nearly all actives have a fitted effect of over 65% in size
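Readout: SYBR Green fluorescence, 485 nm excitation, 535 nm emission, after ~16 h lysis at 37C. Before that, Dd2-infected red cells (2.5% hematocrit) grew 72 h with compound, 29 uM top final concentration.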
Of the large screens only hits and unclear results are named; the others gave an inactive call.

CN(C)Cc1nnc(C2CCN(C(=O)c3nc(N)nc4c3CCCC4)CC2)n1C	none
CCc1noc(-c2cn(C3CCN(C(=O)c4cc(C)ccc4C)CC3)nn2)n1	none
CCCN1CCCC2(Cc3ccccc3CN(C(=O)CCCC(=O)O)C2)C1 (configuration not stated)	none
Cc1ccccc1OCC(O)Cn1c(=N)n(CCN2CCCCC2)c2ccccc21 (configuration not stated)	Pf Dd2 inh 2.8µM
CC1CCN(C(=O)CSc2nc(-c3ccc(C(C)C)cc3)no2)CC1	Pf Dd2 inh 0.89µM
CCN1CCN(C(=O)C2Cn3cccc3C(=O)N2CC(C)C)CC1 (configuration not stated)	none
CC(C)c1ccc(S(=O)(=O)N2C[C@@H](F)C[C@H]2C(=O)N2CCc3ccccc3C2)cc1	none
COc1ccc(NC(=O)c2c(NCc3cccc(F)c3)sc3c2CCCC3)c(OC)c1	Pf Dd2 inh 8.9µM
Cc1ccc(C(=O)NC2CCN(c3cc(-c4cccs4)[nH]n3)CC2)cc1F	Pf Dd2 inh 11.2µM
CC(C)c1cccc(NC(=O)c2cc3n(n2)CC(c2ccc4c(c2)OCO4)OC3)c1 (configuration not stated)	none
Cc1cc(C)cc(N2C(=O)CSC23C(=O)N(CC(=O)Nc2ccc(F)cc2F)c2ccccc23)c1 (configuration not stated)	Pf Dd2 inh 10µM
CCCc1ccc(S(=O)(=O)N2CCN(C3CCN(CCOC)C3=O)CC2)cc1 (configuration not stated)	none
Cc1ccc(C)c(N2CCN(C(=O)C(CC(C)C)NS(=O)(=O)c3ccc4nc(C)sc4c3)CC2)c1 (configuration not stated)	Pf Dd2 inh 7.9µM
CC(C)C(=O)N1CCC(N2C(=O)C3(CCCC3)C2c2ccccc2)CC1 (configuration not stated)	none
CCN1CCN(c2cc(C)c3cc(NC(=O)/C=C/c4cccc(OC)c4OC)ccc3n2)CC1	Pf Dd2 inh 1.1µM
COc1ccccc1CN1COc2ccc3c(C)cc(=O)oc3c2C1	Pf Dd2 inh 7.1µM
Cc1ccc2c(CN3CCN(Cc4ccccc4Cl)CC3)cc(=O)oc2c1	none
Cc1ccc(C2C=C(c3ccccc3)Nc3nc(NS(=O)(=O)c4ccccc4)nn32)cc1 (configuration not stated)	none
CN1CC(=O)N(C2CCC2)Cc2c(NCCCO)ncnc21	none
COCCOCC1(CNCc2nccn2C)C[C@@H](O)[C@@H](O)C1 (some centres not stated)	none
O=C1CCC2(CNC(=O)c3cc(F)ccc3F)CCC=C2N1 (configuration not stated)	none
O=C(NCc1ccc(F)cc1)c1nc(-c2cc(Cl)cc(Cl)c2)c2ccccn12	Pf Dd2 inh 10µM
O=C(c1ccc(C(F)(F)F)cc1)N1CCCN(c2nc3ncccc3o2)CC1	none
CN(CC1CCOC1)S(=O)(=O)c1ccccc1 (configuration not stated)	none
COc1ccc(-c2n[nH]c3c2CC(=O)N(CC2CC2)C3)cc1OC	none
NC(=O)c1noc2c1CN(c1cc(-c3ccccc3)nc3ccnn13)CC2	none
CCOc1ccccc1CN1CCC2(CCN(Cc3ccsc3)CC2)Oc2ccccc21	Pf Dd2 inh 10µM
Cc1ccc(F)cc1-n1nc(-c2c(C)nc3scc(CC(=O)N4CCCC4)n3c2=O)cc1C	none
Cc1ccc(NC(=O)c2sc3nc(-c4cc5ccccc5oc4=O)[nH]c(=O)c3c2C)c(C)c1	none
CCCCS(=O)(=O)N[C@@H]1CN(c2ncccn2)C[C@H]1CN(C)C	none
Cc1ccc(CNC(=O)CN2C(=O)NC3(CCC(C)CC3)C2=O)cc1 (configuration not stated)	none
COc1ccc(-c2nc3ccccc3o2)cc1NC(=O)COc1ccc(C(C)(C)C)cc1	Pf Dd2 inh 7.94µM
O=C(CC1CCN(C(=O)Nc2ccccc2)C1)NC1CC1 (configuration not stated)	none
COc1ccc(CNC(=O)NC2CCc3nn(CC4CC4)c(=O)n3CC2)cc1 (configuration not stated)	none
O=C(NCCCN1CCCc2ccccc21)c1ccc(N2CC3CC(C2)[C@H]2CCCC(=O)N2C3)nc1 (some centres not stated)	Pf Dd2 inh 11µM
CCOc1ccc(CN(CCc2ccc3c(c2)OCO3)Cc2cccc(OC)c2)cc1	none
Cc1nn(-c2ccccc2)c(Oc2ccccc2F)c1CCC(=O)NCc1ccco1	Pf Dd2 inh 7.94µM
Cc1ccccc1NC(=O)Cn1c(C)cc2nc3n(c(=O)c21)CCCCC3	none
CN1CCC2(Cc3ccccc3CN(C(=O)CCC(=O)O)C2)C1 (configuration not stated)	none
Cn1nc2n(c1=O)CCN(C(=O)c1ccc(F)cc1Cl)CC2	none
CN(C)C(=O)C1CN(C(=O)Nc2ccccc2F)CC12CCOCC2 (configuration not stated)	none
CS(=O)(=O)N(Cc1cccnc1)C1CN(C(=O)c2c[nH]c3ccccc23)C1	none
c1cncc(CN2CCn3c(nnc3-c3ccncc3)C2)c1	none
Cc1ccc(OCc2nc(C3CCCN3C(=O)CCn3nc(C)cc3C)no2)cc1 (configuration not stated)	none
O=C(Cc1ccccc1)N1CCC(Cc2nc(-c3cccnc3)n[nH]2)C1 (configuration not stated)	none
O=C(NCCCN1CCCC1=O)C1Cn2cccc2C(=O)N1Cc1ccccc1 (configuration not stated)	none
COc1ccc(NC(=O)c2c(NCc3ccc(C)o3)sc3c2CCCCC3)c(OC)c1	Pf Dd2 inh 11µM
c1cc2c(cc1N1CCC(N[C@H]3C[C@@H]4OCC[C@H]34)CC1)CCC2	none
CCC(=O)N1CCc2cc(Br)cc(S(=O)(=O)N3CCCC(C(=O)NCc4ccc(C)cc4)C3)c21 (configuration not stated)	none
CCc1cccc2c(C(CC(=O)N3CCCC3)c3cccc(Cl)c3)c[nH]c12 (configuration not stated)	none
O=C(CC[C@H]1NC(=O)c2ccccc2NC1=O)NCCc1ccc(O)cc1	none
CN1CCN(C(=O)c2cnn(-c3ccccc3)c2C2CCN(C(=O)OC(C)(C)C)CC2)CC1	none
O=S(=O)(c1ccccc1)N1CCCC(Cn2c(C3CC3)nc3cccnc32)C1 (configuration not stated)	none
Cc1ccc(-c2nc(C3CC(=O)N(c4ccc(Cl)cc4)C3)no2)cc1 (configuration not stated)	none
Cc1cc(C(=O)N2CCCCCCNC(=O)CC2c2ccccc2)nn1C (configuration not stated)	none
c1nc(N2CCOCC2)ncc1CN1CC[C@H]2CNC[C@H]21	none
COc1cccc(-c2cc3c(=O)n(CCNC(=O)c4cc(C)cc(C)c4)ccn3n2)c1	none
CCCNC(=O)N1CCc2c(sc3ncnc(N4CCN(C)CC4)c23)C1	none
CN1C[C@@H](NC(=O)c2cccs2)C[C@H]1c1nc(-c2ccccn2)no1	none
COc1cc2c(cc1OC)CN(C1CCCN(Cc3c(O)cccc3OC)C1)CC2 (configuration not stated)	Pf Dd2 inh 10µM
CC1=C[C@@H](CNS(=O)(=O)c2ccccc2)[C@H](C(C)C)C[C@H]1Cc1nnc(-c2ccncc2)o1	none
Cc1c(Cl)cccc1NC(=O)Cn1cc2c(n1)CCCC2	none
c1ccc(-c2nc(CC3CCCNC3)no2)nc1 (configuration not stated)	none
O=C(NC1CCCC1)c1ccc2c(c1)N(Cc1c(F)cccc1Cl)C(=O)c1ccccc1S2	none
COc1ccc(NC(=O)N2C[C@@H]3C[C@H](C2)c2ccc(NC(=O)c4ccc(F)cc4)c(=O)n2C3)cc1	none
COc1ccc(CN2C[C@@H](CO)[C@H](NC(=O)C3CCC3)C2)cc1	none
CCN(CC)Cc1nc(C2(O)CCN(C(=O)C3CCC3)CC2)cs1	none
CCOCCCNC(=O)N1CCOc2ccc(CN3CCc4ccccc4C3)cc2C1	none
CCC(C)NC(=O)c1ccc2c(c1)sc1nc(-c3ccc(OC)cc3)cn12 (configuration not stated)	none
CC1=C[C@@H](CNCc2ccccn2)[C@H](C(C)C)C[C@H]1Cc1nnc(-c2ccccc2)o1	Pf Dd2 inh 3.55µM
COC(=O)c1ccc2nc(C[C@@H]3C[C@@H](C(C)C)[C@H](CNC(=O)COCC(=O)O)C=C3C)[nH]c2c1	none
COc1ccc(NC(=O)C2CCN(c3cc(C(F)(F)F)ncn3)CC2)cc1OC	Pf Dd2 inh 11µM

Bioassay records deposited in PubChem by National Center for Advancing Translational Sciences (NCATS).
